± gives the standard deviation. In all, about 8,200 sequences were measured (“pre-steady-state target cleavage rate”: median about 0.024, highest 2% from about 1.3 on). The sample holds the highest values, similar sequences and a random draw of the others, so the mix is not that of the screen.
Tested on: MIWI (PIWIL1) piRISC loaded with L1MC piRNA (30 nt)
Experiment: pre-steady-state target cleavage rate (min^-1); MIWI and MILI are mouse PIWI proteins and EfPiwi is from a freshwater sponge; tags in brackets are library labels; higher = faster piRNA-guided slicing of the target
Conditions: guide: L1MC piRNA 5'p-UAACUAAAUACUAUGCAAGCUGUAGGUCCU
Method in brief: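 Three pooled Cleave-'n-Seq trials supplied the data, with k3 capped at 0.0001 min^-1. In each, […] transcribed, DNA-blocked target RNA library and 1 nM active affinity-purified piRISC with one synthetic guide reacted in HEPES–potassium acetate buffer at 33 °C for 0–8 or 0–960 min, with or without 500 nM GTSF1 partner protein. Uncleaved targets were sequenced and normalised to depth and to weakly complementary targets. A burst-and-steady-state fit provided the pre-steady-state cleavage rate.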

[1] = auxiliary factor: 500 nM mouse GTSF1
[2] = auxiliary factor: none (no GTSF1)
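Further: 1 nM active piRISC with 0.1 nM target library at 33 °C single turnover.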

Sequence | pre-steady-state target cleavage rate [1] | pre-steady-state target cleavage rate [2]
UGGACUCUACAGCUUGCAUAGUAUUUAGUUA | 1.4 ± 0.066 | 0.0856 ± 0.017
UCGACCUACACGCUUGCAUAGUAUUUAGUUA | 1.23 ± 0.063 | 0.0454 ± 0.0074
UCCUGGAACAGCUUGCGUAGUAUUUAGUUA | 1.43 ± 0.087 | 0.0397 ± 0.0099
UCCUACUACAGCUUGCAUAGUAUUUAGUUA | 0.886 ± 0.036 | 0.057 ± 0.0085
UCCUGGAUGAGGUUGCAUAGUAUUUAGUUA | 0.274 ± 0.022 | 0.00581 ± 0.0018
AGGACCUACAGCUCUGCAUAGUAUUUAGUUA | 1.56 ± 0.1 | 0.0543 ± 0.014
UGGACCUACACGUUGCAUAGUAUUUAGUAA | 0.575 ± 0.039 | 0.00987 ± 0.0024
AGGACCAACUGCUUGCAUAGUAUUUAGUUA | 1.22 ± 0.056 | 0.0799 ± 0.014
UGCACCUACAGCUUGCAAAGUAUUUAGUUA | 1.23 ± 0.08 | 0.0409 ± 0.0074
AGGACCUACAUGCUUGCAUAGUAUUUAGUUA | 0.767 ± 0.056 | 0.0684 ± 0.013
UCCUGCAACAGCUUGCAAAGUAUUUAGUUA | 1.32 ± 0.076 | 0.0463 ± 0.01
UCCAGGAACAGCUUGCAUAGUAUUUACAAA | 0.328 ± 0.041 | 0.00665 ± 0.0019
UGCACCUACUGCUUGCAUAGUAUUUAGUUA | 1.16 ± 0.097 | 0.0725 ± 0.014
UCGACCUACAGCUUGCAUAGUAUUUAGCUUA | 0.375 ± 0.05 | 0.0283 ± 0.0087
UCCUGGAUGUGCUUGCAUAGUAUUUUGAAA | 0.0177 ± 0.0092 | 0.00406 ± 0.0024
UCCUGGAUGAGCUUGCUUAGUUUUUAGUUA | 0.0242 ± 0.0064 | 0.00971 ± 0.0022
UGGACCUACAGCUUGGCAUAGUAUUUAGUUA | 1.01 ± 0.26 | 0.0197 ± 0.0048
AGGAGCCUACAGCUUGCAUAGUAUUUAGUUA | 1.4 ± 0.072 | 0.0847 ± 0.013
UCCUGCUACAGCUUGCGUAGUAUUUAGUUA | 0.806 ± 0.044 | 0.0172 ± 0.0034
AGGACCUACAGCUUGCGUAGUAUUUAGUUA | 1.24 ± 0.077 | 0.075 ± 0.013
UCCUGGAUGUCGAACGUAUGUAUUUUAGUUA | < 0.0001 | 

Sequence | pre-steady-state target cleavage rate [1] | pre-steady-state target cleavage rate [2]
UCCUCCUACAGCUUGCAUAGUUUUUACAAA | 0.185 ± 0.029 | 
ACCUCCUACAGCUUGCAUAGUAUUUAGUUA | 1.35 ± 0.052 | 0.0784 ± 0.012
UGGACCUACAGCUUGCUAUGUAUUUAGUUA | 0.115 ± 0.016 | 0.00588 ± 0.001
UCCUGGAACACCUUGCAUAGUUUUUAGUUA | 0.148 ± 0.023 | 0.0142 ± 0.0044
UGGACCAACAGCUUGCAUAGUAUUUAGAUA | 0.428 ± 0.022 | 0.0582 ± 0.014
AGUACCUACAGCUUGCAUAGUAUUUAGUUA | 1.23 ± 0.064 | 0.0796 ± 0.013
UCGACCUACUGCUUGCAUAGUAUUUAGAUA | 0.273 ± 0.023 | 0.0197 ± 0.0035
UCCUGGAUGUGCAUGCAUAGUAUUUAGUAA | 0.0251 ± 0.0072 | 0.00346 ± 0.0025
UCCACCUAGAGCUUGCUUAGUAUUUAGUUA | 0.549 ± 0.044 | 0.0205 ± 0.0044
UGGACCACAGCUUGCAUAGUAUUUAGUUA | 1.47 ± 0.083 | 0.0744 ± 0.015
UCCUGCAACAGCUAGCAUAGUAUUUAGUUA | 1.12 ± 0.047 | 0.0185 ± 0.004
UCCUGGAUGAGCUUGCAUAGUGUUUAGUUA | 0.708 ± 0.06 | 0.0494 ± 0.01
UCCUCCUACACCUUGCAAAGUAUUUAGUUA | 0.831 ± 0.043 | 0.0328 ± 0.0065
AGGACCUACGAGCUUGCAUAGUAUUUAGUUA | 0.726 ± 0.086 | 0.0555 ± 0.014
UCCUGGAACAGCUUGCUUUGUAUUUAGUUA | 0.0971 ± 0.011 | 0.00848 ± 0.0027
UCCUGCUACAGCUUGGUAAGUAUUUAGUUA | 0.0624 ± 0.011 | 
UGGACCAUCAGCUUGCAUAGUAUUUAGUUA | 1.44 ± 0.056 | 0.101 ± 0.019
UGGACCUACAGCAUCCAUAGUAUUUAGUUA | 0.102 ± 0.017 | 0.00273 ± 0.002
UCCUGCUACAGCAUGCAUAGUAUUUAGUUA | 1.21 ± 0.086 | 0.0207 ± 0.0053
UCGUCCUACAGCUUGCAUAGUAUUUAGUUA | 1.42 ± 0.041 | 0.0638 ± 0.0093
UCCUGGAACAGCUUGCAUACAAUUUAGUAA | 0.0102 ± 0.0056 | 

Sequence | pre-steady-state target cleavage rate [1] | pre-steady-state target cleavage rate [2]
UGGACCUACAGCAUGCAUAGUAUUUAGUAA | 0.977 ± 0.075 | 0.0303 ± 0.0065
UCCUCCUACAGCUUGCAUGGUAUUUAGUUA | 1.66 ± 0.078 | 0.0582 ± 0.011
ACGACCUACAGCUAGCAUAGUAUUUAGUUA | 1.3 ± 0.052 | 0.0406 ± 0.0091
UCCUGGAACAGCUUGCAUAGUAAUUACAAA | 0.129 ± 0.038 | 
UGGACCUGACAGCUUGCAUAGUAUUUAGUUA | 1.56 ± 0.12 | 0.0824 ± 0.017
UCGAGGUACAGCUUGCAUAGUAUUUUCAAA | 0.278 ± 0.038 | 0.00215 ± 0.0021
AGGACCUACAGCAACCAUAGUAUUUAGUUA | 0.426 ± 0.039 | 
UGGACCUACAGUUUGCAUAGUAUUUAGUUA | 1.5 ± 0.088 | 0.0675 ± 0.013
UGGACCUACAUGCUUGCAUAGUAUUUAGUUA | 0.925 ± 0.054 | 0.0601 ± 0.013
UCCACGUUCAGCUUGCAUAGUAUUUAGUUA | 1.42 ± 0.057 | 0.0658 ± 0.011
UCCUGGUACAGCUUGCAAAGUAUUAAGUUA | 0.35 ± 0.049 | 0.0147 ± 0.0043
UGGACCUACAGCUUGCAUAGUAUUAAGUAA | 0.335 ± 0.037 | 0.0164 ± 0.0052
UGGACCAUACAGCUUGCAUAGUAUUUAGUUA | 1.3 ± 0.066 | 0.0868 ± 0.013
UCCUCCUAACAGCUUGCAUAGUAUUUAGUUA | 0.591 ± 0.025 | 0.0508 ± 0.0092
UCCUCCUACAGCUUGCAUAGUAUUGUAGUUA | 0.282 ± 0.054 | 0.00959 ± 0.0038
UCGACCUACAGCUUGCUAUAGUAUUUAGUUA | 0.0661 ± 0.018 | 
UCGACCUUCAGCUUGCAUAGUAUUUAGUAA | 1.05 ± 0.065 | 0.043 ± 0.011
UCGACCUACAUCUUGCAUAGUAUUUAGUUA | 1.61 ± 0.043 | 0.077 ± 0.014
ACGGACCUACAGCUUGCAUAGUAUUUAGUUA | 1.24 ± 0.072 | 0.0796 ± 0.016
UCCACCUGCAGCUUGCAUAGUAUUUAGUUA | 1.15 ± 0.13 | 0.0541 ± 0.011

From the supplement of paper PMC10338343
